Experimental findings from publication PMC11006913 are described below.

One assay deals with HOXA4 (Homo sapiens, UniProt Q00056 201-287, W262R). Put plainly: PBM; 200 nM protein, PBS. The following applies: dsDNA, one strand shown.
Chain of HOXA4 (Homo sapiens, UniProt Q00056 201-287, W262R) (Q00056 201-287 W262R): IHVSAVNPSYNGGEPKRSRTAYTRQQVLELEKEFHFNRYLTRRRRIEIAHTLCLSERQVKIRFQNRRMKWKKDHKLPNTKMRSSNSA
Take GCTGCTCC: the binding signal is 9.76 upbm affinity estimate (log intensity, higher = more binding, comparable within an allelic series).

In the case of GACTCCGC, the binding signal is 9.83 upbm affinity estimate (log intensity, higher = more binding, comparable within an allelic series).

AGGCTGGG: the binding signal is 9.88 upbm affinity estimate (log intensity, higher = more binding, comparable within an allelic series).

Regarding CATCCCCC, the binding signal is 9.63 upbm affinity estimate (log intensity, higher = more binding, comparable within an allelic series).

With CCCCCTAG, the binding signal was 9.8 upbm affinity estimate (log intensity, higher = more binding, comparable within an allelic series).

For ATAATGAG, the binding signal was 10.5 upbm affinity estimate (log intensity, higher = more binding, comparable within an allelic series).

Consider CGAGGGCG, for which the binding signal was 9.7 upbm affinity estimate (log intensity, higher = more binding, comparable within an allelic series).

As to AGGGCGGG, the binding signal was 9.85 upbm affinity estimate (log intensity, higher = more binding, comparable within an allelic series).

Regarding ATCATAAG, the binding signal was 10.4 upbm affinity estimate (log intensity, higher = more binding, comparable within an allelic series).

With TAATGAGA, the binding signal was 10.5 upbm affinity estimate (log intensity, higher = more binding, comparable within an allelic series).

On to AGAAGGGG, for which the binding signal is 9.84 upbm affinity estimate (log intensity, higher = more binding, comparable within an allelic series).

As for CACTGGCC, the binding signal is 9.86 upbm affinity estimate (log intensity, higher = more binding, comparable within an allelic series).

Regarding GAAGGGGA, the binding signal is 9.88 upbm affinity estimate (log intensity, higher = more binding, comparable within an allelic series).

Turning to ACCCCCCG, the binding signal was 9.65 upbm affinity estimate (log intensity, higher = more binding, comparable within an allelic series).

CCCGTGTC: the binding signal was 9.85 upbm affinity estimate (log intensity, higher = more binding, comparable within an allelic series).

CATTAACG: the binding signal is 10.6 upbm affinity estimate (log intensity, higher = more binding, comparable within an allelic series).

As to GCCCCCAC, the binding signal is 9.79 upbm affinity estimate (log intensity, higher = more binding, comparable within an allelic series).

As to AGGGCTCC, the binding signal is 9.75 upbm affinity estimate (log intensity, higher = more binding, comparable within an allelic series).

With CCTGGGCG, the binding signal was 9.75 upbm affinity estimate (log intensity, higher = more binding, comparable within an allelic series).

With AGCTCCCC, the binding signal is 9.71 upbm affinity estimate (log intensity, higher = more binding, comparable within an allelic series).

As for CCCCAAGG, the binding signal was 9.82 upbm affinity estimate (log intensity, higher = more binding, comparable within an allelic series).

Regarding CAATAAAG, the binding signal is 10.4 upbm affinity estimate (log intensity, higher = more binding, comparable within an allelic series).

Take GCGGTCAC: the binding signal is 9.83 upbm affinity estimate (log intensity, higher = more binding, comparable within an allelic series).

With GGCCCGGA, the binding signal is 9.72 upbm affinity estimate (log intensity, higher = more binding, comparable within an allelic series).

Take AGGAGTCC: the binding signal was 9.98 upbm affinity estimate (log intensity, higher = more binding, comparable within an allelic series).

Turning to CCCCCCGA, the binding signal is 9.72 upbm affinity estimate (log intensity, higher = more binding, comparable within an allelic series).

Consider ATCCCCCC, for which the binding signal was 9.64 upbm affinity estimate (log intensity, higher = more binding, comparable within an allelic series).

Regarding AGTCCCCG, the binding signal is 9.96 upbm affinity estimate (log intensity, higher = more binding, comparable within an allelic series).

On to CCCAGACC, for which the binding signal is 9.9 upbm affinity estimate (log intensity, higher = more binding, comparable within an allelic series).

As to AGGGACGG, the binding signal was 9.81 upbm affinity estimate (log intensity, higher = more binding, comparable within an allelic series).

Consider CCCCCGGC, for which the binding signal was 9.54 upbm affinity estimate (log intensity, higher = more binding, comparable within an allelic series).

As to CCGGCACG, the binding signal was 9.89 upbm affinity estimate (log intensity, higher = more binding, comparable within an allelic series).

For the sequence GACTCACC, the binding signal is 9.89 upbm affinity estimate (log intensity, higher = more binding, comparable within an allelic series).

On to CCCGGTCG, for which the binding signal was 9.67 upbm affinity estimate (log intensity, higher = more binding, comparable within an allelic series).

In the case of CCCATGGC, the binding signal is 9.82 upbm affinity estimate (log intensity, higher = more binding, comparable within an allelic series).

On to CCGGCTCC, for which the binding signal was 9.74 upbm affinity estimate (log intensity, higher = more binding, comparable within an allelic series).

For the sequence GGGGCACC, the binding signal was 9.71 upbm affinity estimate (log intensity, higher = more binding, comparable within an allelic series).

Turning to AACTAATA, the binding signal is 10.5 upbm affinity estimate (log intensity, higher = more binding, comparable within an allelic series).

For CCTCGTCC, the binding signal was 9.94 upbm affinity estimate (log intensity, higher = more binding, comparable within an allelic series).

As for CATTAATC, the binding signal is 10.5 upbm affinity estimate (log intensity, higher = more binding, comparable within an allelic series).

Another assay deals with HOXB6 (Homo sapiens, UniProt P17509 132-218, K202E). Put plainly: PBM; 200 nM protein, PBS. As to conditions: dsDNA, one strand shown.
Chain of HOXB6 (P17509 132-218 K202E): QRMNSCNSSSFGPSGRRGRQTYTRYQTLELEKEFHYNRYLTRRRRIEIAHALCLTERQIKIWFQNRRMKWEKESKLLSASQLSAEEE
For the sequence CCCCCTAG, the binding signal is 8.81 upbm affinity estimate (log intensity, higher = more binding, comparable within an allelic series).

As to ATCATAAG, the binding signal was 9.66 upbm affinity estimate (log intensity, higher = more binding, comparable within an allelic series).

Regarding CATTAACG, the binding signal was 9.9 upbm affinity estimate (log intensity, higher = more binding, comparable within an allelic series).

Consider GCCCCCAC, for which the binding signal was 9.03 upbm affinity estimate (log intensity, higher = more binding, comparable within an allelic series).

Take GGGGCACC: the binding signal is 8.98 upbm affinity estimate (log intensity, higher = more binding, comparable within an allelic series).

In another assay the target is HOXA2 (Homo sapiens, UniProt O43364 129-215, R185T). Kind of assay: PBM; 200 nM protein, PBS. The following applies: dsDNA, one strand shown.
Chain of HOXA2 (O43364 129-215 R185T): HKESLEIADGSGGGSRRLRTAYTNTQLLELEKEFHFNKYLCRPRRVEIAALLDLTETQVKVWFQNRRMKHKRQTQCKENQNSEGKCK
With ATAATGAG, the binding signal is 12.5 upbm affinity estimate (log intensity, higher = more binding, comparable within an allelic series).

For TAATGAGA, the binding signal was 12.9 upbm affinity estimate (log intensity, higher = more binding, comparable within an allelic series).

As to CACTGGCC, the binding signal was 7.06 upbm affinity estimate (log intensity, higher = more binding, comparable within an allelic series).

Regarding AGGGCTCC, the binding signal is 7.29 upbm affinity estimate (log intensity, higher = more binding, comparable within an allelic series).

As to ATCCCCCC, the binding signal is 7.17 upbm affinity estimate (log intensity, higher = more binding, comparable within an allelic series).

The target in another assay is HOXA4 (Homo sapiens, UniProt Q00056 201-287, R217L). Kind of assay: PBM; 200 nM protein, PBS. The following applies: dsDNA, one strand shown.
Chain of HOXA4 (Homo sapiens, UniProt Q00056 201-287, R217L) (Q00056 201-287 R217L): as the sequence (Q00056 201-287 W262R) above, with R17L, R62W counted along it
In the case of GCTGCTCC, the binding signal was 9.74 upbm affinity estimate (log intensity, higher = more binding, comparable within an allelic series).

Regarding GACTCCGC, the binding signal is 9.81 upbm affinity estimate (log intensity, higher = more binding, comparable within an allelic series).

Take AGGCTGGG: the binding signal was 9.85 upbm affinity estimate (log intensity, higher = more binding, comparable within an allelic series).

With CATCCCCC, the binding signal is 9.8 upbm affinity estimate (log intensity, higher = more binding, comparable within an allelic series).

In the case of CCCCCTAG, the binding signal is 9.86 upbm affinity estimate (log intensity, higher = more binding, comparable within an allelic series).

In the case of ATAATGAG, the binding signal was 11.8 upbm affinity estimate (log intensity, higher = more binding, comparable within an allelic series).

As to CGAGGGCG, the binding signal was 9.75 upbm affinity estimate (log intensity, higher = more binding, comparable within an allelic series).

For the sequence AGGGCGGG, the binding signal is 9.99 upbm affinity estimate (log intensity, higher = more binding, comparable within an allelic series).

As for TAATGAGA, the binding signal is 11.8 upbm affinity estimate (log intensity, higher = more binding, comparable within an allelic series).

On to AGAAGGGG, for which the binding signal was 9.53 upbm affinity estimate (log intensity, higher = more binding, comparable within an allelic series).

CACTGGCC: the binding signal was 9.9 upbm affinity estimate (log intensity, higher = more binding, comparable within an allelic series).

Turning to GAAGGGGA, the binding signal is 9.89 upbm affinity estimate (log intensity, higher = more binding, comparable within an allelic series).

As to ACCCCCCG, the binding signal is 9.8 upbm affinity estimate (log intensity, higher = more binding, comparable within an allelic series).

As to CCCGTGTC, the binding signal was 9.73 upbm affinity estimate (log intensity, higher = more binding, comparable within an allelic series).

For CATTAACG, the binding signal is 11.8 upbm affinity estimate (log intensity, higher = more binding, comparable within an allelic series).

On to GCCCCCAC, for which the binding signal was 9.73 upbm affinity estimate (log intensity, higher = more binding, comparable within an allelic series).

In the case of AGGGCTCC, the binding signal was 9.79 upbm affinity estimate (log intensity, higher = more binding, comparable within an allelic series).

In the case of CCTGGGCG, the binding signal is 9.75 upbm affinity estimate (log intensity, higher = more binding, comparable within an allelic series).

For the sequence AGCTCCCC, the binding signal was 9.69 upbm affinity estimate (log intensity, higher = more binding, comparable within an allelic series).

For the sequence CCCCAAGG, the binding signal is 9.69 upbm affinity estimate (log intensity, higher = more binding, comparable within an allelic series).

GCGGTCAC: the binding signal is 9.77 upbm affinity estimate (log intensity, higher = more binding, comparable within an allelic series).

For GGCCCGGA, the binding signal was 9.68 upbm affinity estimate (log intensity, higher = more binding, comparable within an allelic series).

As for AGGAGTCC, the binding signal is 9.79 upbm affinity estimate (log intensity, higher = more binding, comparable within an allelic series).

As to CCCCCCGA, the binding signal is 9.69 upbm affinity estimate (log intensity, higher = more binding, comparable within an allelic series).

Take ATCCCCCC: the binding signal was 9.49 upbm affinity estimate (log intensity, higher = more binding, comparable within an allelic series).

In the case of AGTCCCCG, the binding signal is 9.67 upbm affinity estimate (log intensity, higher = more binding, comparable within an allelic series).

Take CCCAGACC: the binding signal is 9.76 upbm affinity estimate (log intensity, higher = more binding, comparable within an allelic series).

As to AGGGACGG, the binding signal is 9.83 upbm affinity estimate (log intensity, higher = more binding, comparable within an allelic series).

As to CCCCCGGC, the binding signal is 9.54 upbm affinity estimate (log intensity, higher = more binding, comparable within an allelic series).

As to CCGGCACG, the binding signal was 9.91 upbm affinity estimate (log intensity, higher = more binding, comparable within an allelic series).

As for GACTCACC, the binding signal is 9.87 upbm affinity estimate (log intensity, higher = more binding, comparable within an allelic series).

Take CCCGGTCG: the binding signal is 9.77 upbm affinity estimate (log intensity, higher = more binding, comparable within an allelic series).

Turning to CCCATGGC, the binding signal was 9.81 upbm affinity estimate (log intensity, higher = more binding, comparable within an allelic series).

Consider CCGGCTCC, for which the binding signal is 9.52 upbm affinity estimate (log intensity, higher = more binding, comparable within an allelic series).

For GGGGCACC, the binding signal is 9.76 upbm affinity estimate (log intensity, higher = more binding, comparable within an allelic series).

For AACTAATA, the binding signal is 11.2 upbm affinity estimate (log intensity, higher = more binding, comparable within an allelic series).
